According to PubChem BioAssay (EPA / NIEHS):
Inconclusive results are not listed. Active and inactive are the calls of the source. How the source made its calls: active means hit-call score of the fitted dose curve at least 0.9, where 1 is the maximum; inconclusive means response in the unintended direction; inactive means score below 0.9.

The compounds below were run on HMG-CoA synthase (HMGCS2), HMGCS2 (gene 3158) (assay: CLD_HMGCS2_6hr: CellzDirect (CLD) Gene Expression Assay for HMG-CoA synthase (HMGCS2) at 6 hours (AID 2283682);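 further: actives raise HMGCS2 transcript above the 0.2% DMSO vehicle baseline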).
Method: CLD_6hr is a cell-based, multiplexed-readout assay that uses hepatocyte, a human liver primary cell, with measurements taken at 6 hours after chemical dosing in a 96-well plate.CLD_HMGCS2_6hr is one of 16 assay component(s) measured or calculated from the CLD_6hr assay. It is designed to make measurements of mRNA induction, a form of inducible reporter, as detected with chemiluminescence signals by Quantitative Nuclease Protection Assay (qNPA) technology.Data from the assay component CLD_HMGCS2_6hr was analyzed at the endpoint, CLD_HMGCS2_6hr, in the positive analysis fitting direction relative to DMSO as the negative control and baseline of activity. Using a type of inducible reporter, gain-of-signal activity can be used to understand changes in the reporter gene as they relate to the gene HMGCS2. Furthermore, this assay endpoint can be referred to as a primary readout. To generalize the intended target to other relatable targets, this assay endpoint is annotated to the lyase intended target family, where subfamily is HMG-CoA synthase.
Human hepatocyte cultures were treated daily for two consecutive days with fresh dosing solutions containing appropriate concentrations of the 320 ToxCast chemicals (chemical identities were blinded to CellzDirect and other ToxCast collaborators), vehicle control (0.2% DMSO), and positive control inducers as summarized in Table 1. Due to the large number of treatment groups and chemicals examined, the ToxCast chemicals were divided into two groups (spanning two independent cultures of hepatocytes from separate donor preparations (Hu778: ToxCast plates 1 and 2; Hu776: ToxCast plates 3 and 4). Each preparation of human hepatocyte cultures was treated with respective vehicle control, medium only control, set of six positive controls/reference chemicals for the five hepatic receptor pathways, and a subset of eight of the ToxCast chemicals (indoxacarb, pyrithiobac-sodium, norflurazon, cyhalofop-butyl, methomyl, thiram, acetochlor, and propiconazole). These replicate data, coupled with internal replicates designed within the blinded ToxCast chemical library, provided additional data to evaluate interindividual differences between hepatocyte preparations and their potential impact on chemical profiles.Cell morphology and integrity were evaluated using phase-contrast microscopy as an indicator of hepatocyte cell health (Tyson & Green, 1987). Cultures for each treatment group (i.e., media, vehicle [0.2% DMSO], positive control inducers [multiple concentrations], and the ToxCast chemicals [multiple concentrations]) were observed and cell morphology was assessed relative to vehicle control cultures at each harvest time point (0, 6, 24, or 48 h). […] Images were evaluated at the conclusion of the study to assess changes in cell integrity and account for the effects of chemical exposure on uncharacteristic changes in concentration-dependent gene expression profiles. The results from these determinations of apparent cytotoxicity were annotated (yes/no) alongside the corresponding qNPA data for reference.At the conclusion of each treatment period, hepatocyte cultures (96-well) were washed with 1 volume of HBSS, lysed by addition of 25 ul ArrayPlate lysis buffer (HTG, Tucson, AZ), and 70 ul/well of Denaturation Oil, denatured by incubation at 95C for 10 min, and frozen at approximately -70C until analysis by nuclease protection assay (qNPA) (Roberts et al., 2007). For qNPA analysis, cell lysates were thawed at 50C for approximately 30 min, qNPA probes were added, and samples were incubated at 95C for 10 min to begin the detection process by denaturing the target RNA, dissociating the duplexes and secondary structure hybridization. At the conclusion of the hybridization period, S1 nuclease reagent was added to each sample to digest all nonprotected nucleotides at 50C for 60-90 min. […]
In the case of `CNC(=O)ON=C(SC)C(=O)N(C)C`, the outcome is reported as “inactive”.
For `CC(Oc1cccc(Cl)c1)C(=O)O` (stereo not given), the outcome was “inactive”.
In the case of `CN1COCN(Cc2cnc(Cl)s2)C1=N[N+](=O)[O-]`, the outcome is reported as “inactive”.
With `CNC(=O)ON=C(C)SC` the outcome was “inactive”.
In the case of `C=C(C)[C@H]1Cc2c(ccc3c2O[C@@H]2COc4cc(OC)c(OC)cc4[C@@H]2C3=O)O1`, the outcome is reported as “inactive”.
With `CC[C@H](C)[C@H]1O[C@]2(C=C[C@@H]1C)C[C@@H]1C[C@@H](C/C=C(\C)[C@@H](O[C@H]3C[C@H](OC)[C@@H](O[C@H]4C[C@H](OC)[C@@H](NC)[C@H](C)O4)[C@H](C)O3)[C@@H](C)/C=C/C=C3\CO[C@@H]4[C@H](O)C(C)=C[C@@H](C(=O)O1)[C@]34O)O2` the outcome was “inactive”.
For `CCC(CC)Nc1c([N+](=O)[O-])cc(C)c(C)c1[N+](=O)[O-]`, the outcome was “inactive”.
For `CCOP(=O)(OCC)Oc1cc(C)nc(C(C)C)n1`, the outcome was “inactive”.
With `CCc1cnc(C2=NC(C)(C(C)C)C(=O)N2)c(C(=O)O)c1` (stereo not given) the outcome was “inactive”.
`CCCOCC(=Nc1ccc(Cl)cc1C(F)(F)F)n1ccnc1` was tested, and the outcome was “inactive”.
In the case of `CN(C)NC(=O)CCC(=O)O`, the outcome is reported as “inactive”.
For `C[Si](Cn1cncn1)(c1ccc(F)cc1)c1ccc(F)cc1`, the outcome was “inactive”.
In the case of `CC(COc1ccc(Oc2ccccc2)cc1)Oc1ccccn1` (stereo not given), the outcome is reported as “inactive”.
`O=C(O)c1cc(Oc2ccc(C(F)(F)F)cc2Cl)ccc1[N+](=O)[O-]` was tested, and the AC50 was 5.69 nM (active).
In the case of `CCOP(=S)(OCC)Oc1ccc([N+](=O)[O-])cc1`, the outcome is reported as “inactive”.
In the case of `CCCOc1nn(C(=O)NS(=O)(=O)c2ccccc2C(=O)OC)c(=O)n1C`, the outcome is reported as “inactive”.
For `CSC1=N[C@@](C)(c2ccccc2)C(=O)N1Nc1ccccc1`, the outcome was “inactive”.
For `O=[N+]([O-])c1cc(C(F)(F)F)c(Cl)c([N+](=O)[O-])c1Nc1ncc(C(F)(F)F)cc1Cl`, the outcome was “inactive”.
`CCCSP(=O)(OCC)SCCC` was tested, and the outcome was “inactive”.
In the case of `CCOP(=S)(OCC)Oc1ccc2c(C)c(Cl)c(=O)oc2c1`, the AC50 is reported as 5.08 nM (active).
In the case of `CCOP(=S)(OCC)OC(Cl)C(Cl)(Cl)Cl` (stereo not given), the outcome is reported as “inactive”.
With `CSc1nnc(C(C)(C)C)c(=O)n1N` the outcome was “inactive”.
In the case of `CCC(=NOC/C=C/Cl)C1=C(O)CC(C2CCOCC2)CC1=O` (stereo not given), the outcome is reported as “inactive”.
For `CNC(=O)Oc1cccc2c1OC(C)(C)O2`, the outcome was “inactive”.
`Nc1nc(N)nc(NC2CC2)n1` was tested, and the outcome was “inactive”.
With `O=c1ccc(=O)[nH][nH]1` the outcome was “inactive”.
For `CC1(C(=O)Nc2ccc(O)c(Cl)c2Cl)CCCCC1`, the outcome was “inactive”.
In the case of `CCc1cccc(C)c1N(C(=O)CCl)C(C)COC` (stereo not given), the outcome is reported as “inactive”.
For `CCNc1nc(Cl)nc(NC(C)(C)C#N)n1`, the outcome was “inactive”.
With `CN(C)[C@@H]1C(=O)C(C(N)=O)=C(O)[C@@]2(O)C(=O)C3=C(O)c4c(O)cccc4[C@@](C)(O)[C@H]3[C@H](O)[C@@H]12` the outcome was “inactive”.
With `COc1cc(OC)nc(Sc2cccc(Cl)c2C(=O)O)n1` the outcome was “inactive”.
With `CCOP(=S)(OCC)SCCSCC` the outcome was “inactive”.
In the case of `CC1=NNC(=O)N(/N=C/c2cccnc2)C1`, the outcome is reported as “inactive”.
In the case of `C#CCC1=C(C)C(OC(=O)C2C(C=C(C)C)C2(C)C)CC1=O` (stereo not given), the outcome is reported as “inactive”.
With `CCC(=O)Nc1ccc(Cl)c(Cl)c1` the outcome was “inactive”.
`COc1cccc(C(=O)NN(C(=O)c2cc(C)cc(C)c2)C(C)(C)C)c1C` was tested, and the outcome was “inactive”.
In the case of `N#CSCSC#N`, the outcome is reported as “inactive”.
With `COP(=O)(OC)OC(Br)C(Cl)(Cl)Br` (stereo not given) the outcome was “inactive”.
In the case of `CN(C)C(=O)Nc1cccc(C(F)(F)F)c1`, the outcome is reported as “inactive”.
With `CCCCOC(=O)[C@@H](C)Oc1ccc(Oc2ccc(C#N)cc2F)cc1` the outcome was “inactive”.
